Assay [1] can be described thus: qHTS RealTime-Glo MT Cell Viability Assay in HepG2 cells - 8 hour (AID 1224873). Further: nearly all actives have a fitted effect of over 55% in size. Further: potency means the concentration at half of the fitted maximal effect. The essentials: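 HepG2 cells mixed with RealTime-Glo MT reagents (NanoLuc plus cell-permeant prosubstrate) were seeded at 600 cells/well, incubated 5 h at 37 C/5% CO2, then pinned with compounds in DMSO; nonlytic luminescence tracked viability during 40 h treatment.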
Assay [2] can be described thus: qHTS RealTime-Glo MT Cell Viability Assay in HEK293 cells - 40 hour (AID 1224874). Further: nearly all actives have a fitted effect of over 50% in size. Further: potency means the concentration at half of the fitted maximal effect. The settings on record: RealTime-Glo luminescence; max response: stronger effect = lower value. The essentials:
(§1)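 Kinetic, non-lysing viability readout. Seed HEK293 (600/well) with reagent, incubate 5 h at 37 C/5% CO2, pin 23 nL compound in DMSO, incubate at 37 C, read luminescence at 0, 8, 16, 24, 32, 40 h.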

Assay [3] in a line: A CellTox Green Cytotoxicity Assay to monitor cytotoxicity in HEK293 cells - 24 hour (AID 1224875). Further: nearly all actives have a fitted effect of over 45% in size. Further: potency means the concentration at half of the fitted maximal effect. The essentials: (§2)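 Real-time, in one plate: 600 HEK293 cells/well with dead-cell DNA dye, pinned compound after 5 h, 37 C incubation over 40 h; viable cells give no appreciable fluorescence.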
The nature of assay [4]: A CellTox Green Cytotoxicity Assay to monitor cytotoxicity in HepG2 cells - 16 hour (AID 1224876). Further: nearly all actives have a fitted effect of over 45% in size. Further: potency means the concentration at half of the fitted maximal effect. The essentials: (§3)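 Cytotoxicity was tracked as dead-cell DNA fluorescence in HepG2 cells treated with test compounds at 37 C; each time-point value comes from one kinetic series spanning 0, 8, 16, 24, 32 and 40 h.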
Assay [5] in a line: qHTS RealTime-Glo MT Cell Viability Assay in HepG2 cells - 32 hour (AID 1224877). Further: nearly all actives have a fitted effect of over 55% in size. Further: potency means the concentration at half of the fitted maximal effect. The essentials:
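Cells + NanoLuc/prosubstrate dispensed (600 cells/well) → 5 h at 37 C/5% CO2 → compounds in DMSO transferred → 40 h incubation at 37 C, luminescence read at 0, 8, 16, 24, 32, 40 h.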

Assay [6] can be described thus: A CellTox Green Cytotoxicity Assay to monitor cytotoxicity in HepG2 cells - 24 hour (AID 1224878). Further: nearly all actives have a fitted effect of over 45% in size. Further: potency means the concentration at half of the fitted maximal effect. The essentials:
as §3

Assay [7] is described as follows: A CellTox Green Cytotoxicity Assay to monitor cytotoxicity in HepG2 cells - 40 hour (AID 1224879). Further: nearly all actives have a fitted effect of over 40% in size. Further: potency means the concentration at half of the fitted maximal effect. The essentials:
as §3

A short description of assay [8]: qHTS RealTime-Glo MT Cell Viability Assay in HEK293 cells - 0 hour (AID 1224880). Further: top concentration of the series differs between compounds; nearly all actives have a fitted effect of over 45% in size. The essentials:
as §1

A short description of assay [9]: A CellTox Green Cytotoxicity Assay to monitor cytotoxicity in HEK293 cells - 32 hour (AID 1224881). Further: nearly all actives have a fitted effect of over 40% in size. Further: potency means the concentration at half of the fitted maximal effect. The essentials:
as §2

A short description of assay [10]: A CellTox Green Cytotoxicity Assay to monitor cytotoxicity in HepG2 cells - 0 hour (AID 1224882). Further: nearly all actives have a fitted effect of over 35% in size. Further: potency means the concentration at half of the fitted maximal effect. The essentials: as §3

Potency and max response data for 17 molecules are collected here from PubChem BioAssay (Tox21).

Several values for one entry are separate records, joined by “and”; a condition that tells them apart may be missing. Equal entries are not always repeated. Inconclusive results are not listed. Where a structure was tested more than once in an assay, its records may differ in their call. Activity calls are given as the source filed them. The call rests on the fitted dose curve; in most records, active means well fitted curve in the direction sought with a large enough effect in the repeat runs; inconclusive means weak or mixed curves; inactive means no such curve, though single readings can be large; an effect the other way counts as inactive or inconclusive.
On the % scale 0 is the no-effect control and ±100 the full control effect.

On to `COc1cc(C(=S)N2CCOCC2)ccc1O`, for which the Potency entry in assay [1], in [3], in assay [4], in assay [5], in assay [6] and in assay [7] was “inactive” throughout. The Potency result in [8], in [9] and in assay [10] was “inactive” each time. Further, in assay [2], the max response is 0.473% (inactive).

As to `O=C1CC2(CCCC2)CC(=O)N1CCCCN1CCN(c2ncccn2)CC1`, the Potency entry in assay [1], in assay [3], in [4], in [5], in assay [6] and in assay [8] was “inactive” throughout. Besides, the Potency entry in [9] was “inactive”. Also, the Potency in assay [2] was 27.5 µM (active); in [7], 38.9 µM (active) and inactive.

`CCOC(=O)C(C)C(C)=O` (centres undefined): the Potency result in [1], in assay [3], in assay [4], in assay [5], in [6] and in assay [7] was “inactive” throughout. In addition, the Potency result in assay [8], in assay [9] and in assay [10] was “inactive” in each case. In assay [2], the max response is -0.314% (inactive).

Take `CCCCN(CCO)CCCC`: the Potency result in [1], in assay [3], in assay [4], in [5], in assay [6] and in [7] was “inactive” throughout. Also, the Potency entry in assay [8] and in assay [9] was “inactive” each time. For the same molecule, the max response in assay [2] is 2.9% (inactive).

For the molecule `CCc1cc(C(C)(C)C)c(O)c(C(C)(C)C)c1`, the Potency result in [1], in [4], in assay [5], in [6], in [7] and in [8] was “inactive” throughout. Besides, the Potency entry in [10] was “inactive”. Besides, the max response in assay [2] was 1.58% (inactive) and -10.1% (inactive). In addition, the Potency in assay [3] and in [9] was 21.9 µM (active) each time.

With `CC(C)(O)CCC(C)(C)O`, the Potency result in assay [1], in assay [3], in [4], in assay [5], in assay [6] and in [7] was “inactive” in each case. Moreover, the Potency entry in assay [8], in [9] and in [10] was “inactive” throughout. Besides, in assay [2], the max response was -3.66% (inactive).

As to `O=Cc1ccc(Cl)cc1`, the Potency result in assay [1], in assay [3], in assay [4], in assay [5], in assay [6] and in assay [7] was “inactive” in each case. Also, the Potency result in assay [8], in assay [9] and in assay [10] was “inactive” in each case. Further, in assay [2], the max response was -1.8% (inactive).

Regarding `CC1COC(=O)O1` (centres undefined), the Potency entry in assay [1], in [3], in assay [5], in assay [8] and in assay [9] was “inactive” throughout. In addition, in assay [2], the max response was 9.29% (inactive) and -24.4% (inactive). Besides, the Potency entry in [4] is “inactive and 38.9 µM (active)”; in [6], “inactive and 43.6 µM (active)”; in assay [7] it was “inactive and 43.6 µM (active)”; in assay [10], “inactive and 43.6 µM (active)”.

For `O=C(O)c1cc(Cl)cc(Cl)c1`, the Potency entry in [1], in [3], in assay [4], in [5], in assay [6] and in assay [7] was “inactive” throughout. Further, the Potency result in [8], in assay [9] and in [10] was “inactive” each time. Moreover, the max response in assay [2] was 8.11% (inactive).

Regarding `CCC(CO)(CO)COCC(CC)(CO)CO`, the Potency result in [1], in assay [3], in assay [4], in assay [5], in assay [6] and in assay [7] was “inactive” throughout. Besides, the Potency result in assay [8] and in assay [9] was “inactive” throughout. Moreover, in assay [2], the max response was -1.05% (inactive).

For the molecule `O=C(Oc1ccccc1)c1ccccc1O`, the Potency result in assay [1], in assay [3], in assay [4], in assay [5], in assay [6] and in assay [7] was “inactive” throughout. Also, the Potency entry in assay [8], in assay [9] and in [10] was “inactive” throughout. The max response in assay [2] is -18.8% (inactive) and -3% (inactive) and 3.05% (inactive).

With `CC[C@]1(O)C[C@@H]2CN(CCc3c([nH]c4ccccc34)[C@@](C(=O)OC)(c3cc4c(cc3OC)N(C)[C@H]3[C@@](O)(C(=O)OC)[C@H](OC(C)=O)[C@]5(CC)C=CCN6CC[C@]43[C@@H]65)C2)C1`, the Potency result in [1], in assay [3], in assay [4], in assay [5], in assay [6] and in assay [7] was “inactive” throughout. Further, the Potency entry in assay [8] and in [9] was “inactive” each time. In addition, in assay [2], the Potency was 15.1 nM (active) and 5.4 nM (active).

On to `O=C(OCc1ccccc1)c1ccc(O)cc1`, for which the Potency result in [1], in assay [3], in assay [4], in assay [5], in [6] and in assay [8] was “inactive” each time. Besides, the Potency entry in assay [9] and in assay [10] was “inactive” throughout. Besides, the max response in [2] was -24.2% (inactive). For the same molecule, in assay [7], the Potency was 49 µM (active) and inactive.

For the molecule `COc1ccc(CCN2CCC(Nc3nc4ccccc4n3Cc3ccc(F)cc3)CC2)cc1`, the Potency in assay [1] is 35.4 µM (active) and 23.9 µM (active); in assay [2] it was 5.62 µM (active) and 10.7 µM (active); in [3], 17.8 µM (active) and 23.9 µM (active); in assay [4], 31.6 µM (active) and 21.3 µM (active); in assay [5], 15.8 µM (active) and 10.7 µM (active); in assay [6], 19.9 µM (active) and 9.52 µM (active). The Potency in assay [7] was 15.8 µM (active) and 8.49 µM (active); in assay [9] it was 14.1 µM (active) and 23.9 µM (active). The Potency result in assay [8] and in [10] was “inactive” each time.

Take `C=C(C)C1CC=C(C)C(OC(C)=O)C1` (centres undefined): the Potency entry in assay [1], in assay [3], in [4], in assay [5], in [6] and in [7] was “inactive” in each case. For the same molecule, the Potency entry in assay [8] and in assay [9] was “inactive” in each case. Also, in assay [2], the max response is -4.93% (inactive) and 11% (inactive).

For the molecule `CC(C)(C)NCC(O)COc1ccccc1OCC1CCCO1` (centres undefined), the Potency entry in assay [1], in assay [3], in assay [4], in assay [5], in assay [6] and in assay [7] was “inactive” each time. The Potency entry in assay [8], in assay [9] and in assay [10] was “inactive” each time. Moreover, the max response in [2] was 0.952% (inactive).

In the case of `C1COC(NC(C2CC2)C2CC2)=N1`, the Potency entry in assay [1], in [3], in [4], in assay [5], in [6] and in assay [7] was “inactive” each time. Further, the Potency entry in [8] and in [9] was “inactive” each time. Also, the max response in assay [2] is 5.02% (inactive).
